{"source": "the antibiotic and cytotoxicity screens of Wong et al. (2023)", "note": "Hit rate of the full screen: of about 39,000 compounds, about 1,500 (3.8%) were called active. The sample as a whole holds a higher share of actives than the screen did.", "data": [{"tested_on": "HSkMC (human skeletal muscle cells)", "assay": "cytotoxicity call (relative viability < 0.9)", "details": "10 µM", "values": [{"smiles": "C[C@H]1CN([C@@H](C)CO)C(=O)Cc2cc(NC(=O)C3CC3)ccc2O[C@H]1CN(C)S(=O)(=O)c1cn(C)cn1", "cytotoxicity call": "inactive"}, {"smiles": "Cc1noc(C)c1NC(=O)N(C)C[C@@H]1Oc2ccc(NS(=O)(=O)c3c(C)noc3C)cc2CC(=O)N([C@H](C)CO)C[C@H]1C", "cytotoxicity call": "inactive"}, {"smiles": "COc1cc(OC)c(S(=O)(=O)N(C)Cc2ccccc2)cc1S(=O)(=O)N(C)Cc1ccccc1", "cytotoxicity call": "inactive"}, {"smiles": "CC(C)NC(=O)Nc1ccc2c(c1)C(=O)N([C@@H](C)CO)C[C@@H](C)[C@@H](CN(C)S(=O)(=O)c1cccs1)O2", "cytotoxicity call": "inactive"}, {"smiles": "NC(=O)c1cccc(S(N)(=O)=O)c1", "cytotoxicity call": "inactive"}, {"smiles": "C[C@@H]1CN([C@@H](C)CO)C(=O)c2c(c3ccccc3n2C)-c2ccccc2CO[C@@H]1CN(C)C(=O)Nc1cccc(Cl)c1Cl", "cytotoxicity call": "inactive"}, {"smiles": "C[C@@H]1CN([C@H](C)CO)C(=O)Cc2cc(NC(=O)Nc3ccc(F)cc3)ccc2O[C@H]1CN(C)Cc1ccc(Oc2ccccc2)cc1", "cytotoxicity call": "active"}, {"smiles": "O=C(C[C@H]1CC[C@H]2[C@@H](COC[C@@H](O)CN2C(=O)c2ccc3c(c2)OCO3)O1)NCCN1CCCC1", "cytotoxicity call": "inactive"}, {"smiles": "C[C@H](CO)N1C[C@H](C)[C@@H](CN(C)Cc2ccc(Oc3ccccc3)cc2)Oc2ccc(NS(=O)(=O)c3ccccc3)cc2CC1=O", "cytotoxicity call": "inactive"}, {"smiles": "C[C@H](CO)N1C[C@H](C)[C@H](CN(C)S(=O)(=O)c2cccs2)Oc2c(NS(=O)(=O)c3cn(C)cn3)cccc2C1=O", "cytotoxicity call": "inactive"}, {"smiles": "C[C@@H]1CN([C@H](C)CO)C(=O)Cc2cc(NC(=O)Nc3ccc(F)cc3)ccc2O[C@H]1CN(C)Cc1ccc(C(F)(F)F)cc1", "cytotoxicity call": "active"}, {"smiles": "C[C@@H]1CN([C@@H](C)CO)C(=O)Cc2cc(NS(=O)(=O)c3cn(C)cn3)ccc2O[C@H]1CN(C)CC1CCCCC1", "cytotoxicity call": "inactive"}, {"smiles": "C[C@H](CO)N1C[C@H](C)[C@H](CN(C)C(=O)Nc2ccc(C(F)(F)F)cc2)Oc2c(NC(=O)Nc3cccc4ccccc34)cccc2C1=O", "cytotoxicity call": "inactive"}, {"smiles": "COc1ccc(CN(C)C[C@@H]2OCCCC[C@@H](C)Oc3ccc(NC(=O)Nc4ccc(C(F)(F)F)cc4)cc3C(=O)N([C@H](C)CO)C[C@@H]2C)cc1", "cytotoxicity call": "active"}, {"smiles": "C[C@H]1CN([C@@H](C)CO)S(=O)(=O)c2ccc(C#CC3CC3)cc2O[C@@H]1CN(C)Cc1ccc(F)cc1", "cytotoxicity call": "active"}, {"smiles": "CCn1nnc2c1CCN(S(=O)(=O)c1cn(C)cn1)[C@@H]2COC", "cytotoxicity call": "inactive"}, {"smiles": "C[C@@H]1CN([C@@H](C)CO)C(=O)c2cc(NC(=O)Nc3cccc4ccccc34)ccc2O[C@@H]1CN(C)Cc1ccc(-c2ccccc2)cc1", "cytotoxicity call": "active"}, {"smiles": "O=C(NOCCO)c1cc(CN2OCCCC2=O)c(F)c(F)c1Nc1ccc(I)cc1F", "cytotoxicity call": "inactive"}, {"smiles": "C[C@@H]1CN([C@H](C)CO)C(=O)c2cc(NC(=O)Cc3cn(C)c4ccccc34)ccc2O[C@H]1CN(C)C(=O)Nc1cccc2ccccc12", "cytotoxicity call": "active"}, {"smiles": "C[C@@H]1CCCCO[C@@H](CN(C)C(=O)Nc2cccc3ccccc23)[C@@H](C)CN([C@@H](C)CO)C(=O)c2cc(NC(=O)Nc3ccc(C(F)(F)F)cc3)ccc2O1", "cytotoxicity call": "active"}, {"smiles": "Cc1noc(C)c1NC(=O)Nc1ccc2c(c1)C(=O)N([C@@H](C)CO)C[C@H](C)[C@H](CN(C)C(=O)Nc1ccc(C(F)(F)F)cc1)O2", "cytotoxicity call": "inactive"}, {"smiles": "Cc1ccc(S(=O)(=O)N(C)C[C@@H]2OCCCC[C@@H](C)Oc3ccc(NC(=O)Nc4ccc(F)cc4)cc3C(=O)N([C@@H](C)CO)C[C@H]2C)cc1", "cytotoxicity call": "inactive"}, {"smiles": "CC(C)(C)c1cc(CCC(=O)OCC(COC(=O)CCc2cc(C(C)(C)C)c(O)c(C(C)(C)C)c2)(COC(=O)CCc2cc(C(C)(C)C)c(O)c(C(C)(C)C)c2)COC(=O)CCc2cc(C(C)(C)C)c(O)c(C(C)(C)C)c2)cc(C(C)(C)C)c1O", "cytotoxicity call": "inactive"}, {"smiles": "CO[C@@]1(NC(=O)[C@@H](C(=O)O)c2ccc(O)cc2)C(=O)N2C(C(=O)O)=C(CSc3nnnn3C)CO[C@@H]21", "cytotoxicity call": "inactive"}, {"smiles": "C[C@H](CO)N1C[C@H](C)[C@H](CN(C)Cc2ccc(C(F)(F)F)cc2)Oc2ccc(NC(=O)Nc3ccccc3)cc2C1=O", "cytotoxicity call": "inactive"}, {"smiles": "C[C@H]1CN([C@@H](C)CO)C(=O)c2cccc(NC(=O)Nc3ccc(C(F)(F)F)cc3)c2O[C@@H]1CN(C)C(=O)Nc1ccccc1", "cytotoxicity call": "inactive"}, {"smiles": "C=CCC[C@H](Cc1ccc(F)cc1)C(=O)OC[C@@H](Cc1c[nH]c2ccccc12)NC(=O)[C@H](CC=C)CC(=O)N(CCO)Cc1ccccc1", "cytotoxicity call": "active"}, {"smiles": "COc1ccc(cc1)S(=O)(=O)N1C[C@]2(C1)CN([C@@H](CO)c1c2c2ccc(cc2n1C)OC)C(=O)CN(C)C", "cytotoxicity call": "inactive"}, {"smiles": "CC(C)(C)S(=O)N1Cc2cc(C(=O)NCc3ccc4c(c3)OCO4)nc(-c3cccc(-c4cccc(F)c4)c3)c2[C@H]1CCO", "note": "(stereo not given in full)", "cytotoxicity call": "inactive"}, {"smiles": "C[n+]1c2cc(N)ccc2cc2ccc(N)cc21.[Cl-]", "cytotoxicity call": "inactive"}, {"smiles": "C[C@H]1CN([C@@H](C)CO)S(=O)(=O)c2ccc(-c3ccncc3)cc2O[C@@H]1CN(C)C(=O)c1cccc(F)c1", "cytotoxicity call": "inactive"}, {"smiles": "CO/N=[N+](\\[O-])NC(C)C", "cytotoxicity call": "inactive"}, {"smiles": "C[C@H]1CN([C@@H](C)CO)C(=O)Cc2cc(NC(=O)Nc3ccccc3)ccc2O[C@H]1CN(C)Cc1ccc(Cl)c(Cl)c1", "cytotoxicity call": "active"}, {"smiles": "O=C(Nc1cccc(C(F)(F)F)c1)c1ccc2ccccc2c1", "cytotoxicity call": "inactive"}, {"smiles": "C[C@H]1CN([C@@H](C)CO)C(=O)c2cccc(NS(=O)(=O)c3ccc(F)cc3)c2O[C@H]1CN(C)C(=O)Nc1cccc2ccccc12", "cytotoxicity call": "inactive"}, {"smiles": "C[C@@H]1CN([C@@H](C)CO)C(=O)c2cc(NC(=O)Nc3cccc4ccccc34)ccc2O[C@@H](C)CCCCO[C@@H]1CN(C)Cc1ccc(C(=O)O)cc1", "cytotoxicity call": "inactive"}, {"smiles": "COc1ccc(S(=O)(=O)Nc2ccc3c(c2)CC(=O)N([C@@H](C)CO)C[C@H](C)[C@@H](CN(C)Cc2ccc(Cl)c(Cl)c2)O3)cc1", "cytotoxicity call": "inactive"}, {"smiles": "C[C@H](CO)N1C[C@H](C)[C@@H](CN(C)Cc2ccccc2)Oc2ccc(NC(=O)Nc3ccc(C(F)(F)F)cc3)cc2C1=O", "cytotoxicity call": "active"}, {"smiles": "C[C@@H]1CN([C@@H](C)CO)C(=O)c2cc(NC(=O)NC3CCCCC3)ccc2O[C@@H](C)CCCCO[C@H]1CN(C)Cc1ccc(Cl)c(Cl)c1", "cytotoxicity call": "inactive"}, {"smiles": "COc1ccc(S(=O)(=O)N(C)C[C@@H]2Oc3ccc(NS(=O)(=O)c4cn(C)cn4)cc3C(=O)N([C@@H](C)CO)C[C@@H]2C)cc1", "cytotoxicity call": "inactive"}]}]}
